From PubChem BioAssay (EPA / NIEHS)
Results filed as inconclusive are left out. Calls of active or inactive are those of the source. How the source made its calls, unless noted: active means hit-call score of the fitted dose curve at least 0.9, where 1 is the maximum; inconclusive means response in the unintended direction; inactive means score below 0.9.

What was measured:
[1] = molecular target: human RAR-related Orphan Receptor gamma (RORg), RORC (gene 6097) (UniProt P51449); experiment: ATG_RORg_TRANS: Attagene TRANS-FACTORIAL HepG2 Assay for human RAR-related Orphan Receptor gamma (RORg) (AID 2283011)
Chain of human RAR-related Orphan Receptor gamma (RORg), RORC (gene 6097) (P51449 whole entry, looked up, the tested form may be a part): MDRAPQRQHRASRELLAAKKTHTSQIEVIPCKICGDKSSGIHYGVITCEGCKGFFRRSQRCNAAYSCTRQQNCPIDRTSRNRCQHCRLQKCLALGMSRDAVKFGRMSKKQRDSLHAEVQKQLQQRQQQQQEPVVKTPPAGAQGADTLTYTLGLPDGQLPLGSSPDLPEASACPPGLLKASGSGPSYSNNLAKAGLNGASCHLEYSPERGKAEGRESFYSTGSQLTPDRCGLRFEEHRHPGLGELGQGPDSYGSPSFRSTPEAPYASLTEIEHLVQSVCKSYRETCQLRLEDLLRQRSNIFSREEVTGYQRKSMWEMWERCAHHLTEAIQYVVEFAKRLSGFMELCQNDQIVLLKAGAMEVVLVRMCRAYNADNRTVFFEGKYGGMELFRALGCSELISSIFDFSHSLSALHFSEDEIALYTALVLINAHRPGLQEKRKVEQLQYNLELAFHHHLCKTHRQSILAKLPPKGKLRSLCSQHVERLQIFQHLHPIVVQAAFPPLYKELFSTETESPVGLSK
In short: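 HepG2 cells transiently transfected with GAL4-UAS reporter units and chimeric RORg-Gal4 construct; after 24 h chemical exposure, reporter mRNA measured by RT-PCR with fluorescent capillary electrophoresis, gain of signal fitted against DMSO.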

[2] = molecular target: Retinoic acid receptor RXR-alpha (Homo sapiens) (UniProt P19793); experiment: ATG_RXRa_TRANS: Attagene TRANS-FACTORIAL HepG2 Assay for human Retinoid X Receptor alpha (RXRa) (AID 2283012)
Chain of Retinoic acid receptor RXR-alpha (Homo sapiens) (P19793 whole entry, looked up, the tested form may be a part): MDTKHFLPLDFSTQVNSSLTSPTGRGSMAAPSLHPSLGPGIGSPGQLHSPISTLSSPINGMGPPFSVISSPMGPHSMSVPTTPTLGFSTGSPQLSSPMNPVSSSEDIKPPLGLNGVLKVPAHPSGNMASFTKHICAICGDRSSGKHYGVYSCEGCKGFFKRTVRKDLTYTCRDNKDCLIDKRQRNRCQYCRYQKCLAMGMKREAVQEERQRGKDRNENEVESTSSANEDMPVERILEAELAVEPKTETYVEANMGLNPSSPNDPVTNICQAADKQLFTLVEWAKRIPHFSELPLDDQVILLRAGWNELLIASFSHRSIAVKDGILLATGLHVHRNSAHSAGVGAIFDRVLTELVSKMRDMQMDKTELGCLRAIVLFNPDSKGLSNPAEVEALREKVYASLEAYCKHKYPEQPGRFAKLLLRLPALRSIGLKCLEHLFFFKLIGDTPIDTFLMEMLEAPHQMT
In short: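 Measures exogenous chimeric NR-GAL4 activity in transfected HepG2 liver cells after 24 h of dosing. Induced reporter mRNA was detected by RT-PCR with capillary electrophoresis, and gain of signal was analysed against DMSO.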

[3] = molecular target: human Retinoid X Receptor beta (RXRb), RXRB (gene 6257) (UniProt P28702); experiment: ATG_RXRb_TRANS: Attagene TRANS-FACTORIAL HepG2 Assay for human Retinoid X Receptor beta (RXRb) (AID 2283013)
Chain of human Retinoid X Receptor beta (RXRb), RXRB (gene 6257) (P28702 whole entry, looked up, the tested form may be a part): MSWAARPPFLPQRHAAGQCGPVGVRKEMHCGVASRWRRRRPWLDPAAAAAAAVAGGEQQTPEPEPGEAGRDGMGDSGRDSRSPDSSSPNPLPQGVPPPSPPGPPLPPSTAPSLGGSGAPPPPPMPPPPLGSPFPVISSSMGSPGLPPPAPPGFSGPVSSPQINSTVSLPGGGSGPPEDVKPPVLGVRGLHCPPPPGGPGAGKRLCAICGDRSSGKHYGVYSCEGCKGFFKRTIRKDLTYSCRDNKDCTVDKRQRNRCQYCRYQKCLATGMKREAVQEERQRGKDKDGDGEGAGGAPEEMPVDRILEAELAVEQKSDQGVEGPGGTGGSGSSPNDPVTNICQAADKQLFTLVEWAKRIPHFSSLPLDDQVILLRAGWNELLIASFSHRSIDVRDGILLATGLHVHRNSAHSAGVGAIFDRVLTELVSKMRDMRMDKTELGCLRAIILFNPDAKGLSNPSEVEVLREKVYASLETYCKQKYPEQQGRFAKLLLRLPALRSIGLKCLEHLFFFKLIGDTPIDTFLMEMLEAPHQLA
In short: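 Chimeric receptor-Gal4 activity was assessed in transiently transfected human HepG2 cells after 24 h exposure. Transcripts from GAL4-UAS reporters were quantified by fluorescent RT-PCR and capillary electrophoresis, with DMSO as negative control and baseline.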

[4] = read-out: E-selectin (Homo sapiens) (UniProt P16581); experiment: BSK_3C_Eselectin: BioMAP Diversity Plus: 3C Assay for Eselectin Biomarker Activity (AID 2283015; active means hit-call score of the fitted dose curve at least 0.9, where 1 is the maximum; inactive means score below 0.9); details: primary human endothelial cells (HUVEC); actives raise or lower the signal
In short: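 Primary human umbilical vein endothelial cells (3C system), read 24 h after compound addition; E-selectin measured by ELISA. Bidirectional curve fitting against DMSO baseline; cytotoxicity by parallel SRB total-protein staining.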

[5] = read-out: Interleukin-1 alpha (IL1a), IL1A (gene 3552); experiment: BSK_BE3C_IL1a: BioMAP Diversity Plus: BE3C Assay for Interleukin-1 alpha (IL1a) Biomarker Activity (AID 2283016; active means hit-call score of the fitted dose curve at least 0.9, where 1 is the maximum; inactive means score below 0.9); details: primary human bronchial epithelial cells; actives raise or lower the signal
In short: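 Signal from IL-1a ELISA, taken 24 h after chemical dosing of human bronchial epithelial cells, is compared with DMSO as baseline using bidirectional curve fitting.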

[6] = read-out: Monocyte Chemoattractant Protein-1 (MCP1), CCL2 (gene 6347); experiment: BSK_3C_MCP1: BioMAP Diversity Plus: 3C Assay for Monocyte Chemoattractant Protein-1 (MCP1) Biomarker Activity (AID 2283017; active means hit-call score of the fitted dose curve at least 0.9, where 1 is the maximum; inactive means score below 0.9); details: primary human endothelial cells (HUVEC); actives raise or lower the signal
In short: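 Human umbilical vein endothelial cells (3C system) exposed to chemicals for 24 h; MCP-1 quantified by ELISA against the DMSO baseline with bidirectional fitting, and parallel SRB staining used to assess cytotoxicity.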

[7] = read-out: Monocyte Chemoattractant Protein-1 (MCP1), CCL2 (gene 6347); experiment: BSK_4H_MCP1: BioMAP Diversity Plus: 4H Assay for Monocyte Chemoattractant Protein-1 (MCP1) Biomarker Activity (AID 2283018; active means hit-call score of the fitted dose curve at least 0.9, where 1 is the maximum; inactive means score below 0.9); details: primary human endothelial cells (HUVEC); actives raise or lower the signal
In short: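 Endothelial cells from umbilical vein were treated with test chemical, then after 24 h MCP-1 levels were quantified by ELISA; endpoint values came from bidirectional fitting with DMSO as baseline of activity.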

[8] = read-out: Human Leukocyte Antigen - DR isotype (HLADR), HLA-DRA (gene 3122); experiment: BSK_3C_HLADR: BioMAP Diversity Plus: 3C Assay for Human Leukocyte Antigen - DR isotype (HLADR) Biomarker Activity (AID 2283019; active means hit-call score of the fitted dose curve at least 0.9, where 1 is the maximum; inactive means score below 0.9); details: primary human endothelial cells (HUVEC); actives raise or lower the signal
In short: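 HUVEC monoculture, HLA-DR measured by ELISA 24 h after chemical dosing. Fitted bidirectionally against DMSO baseline; parallel SRB staining assessed cytotoxicity, with 3C proliferation read by SRB at 48 h.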

[9] = read-out: Interleukin-8 (IL8), CXCL8 (gene 3576); experiment: BSK_3C_IL8: BioMAP Diversity Plus: 3C Assay for Interleukin-8 (IL8) Biomarker Activity (AID 2283020; active means hit-call score of the fitted dose curve at least 0.9, where 1 is the maximum; inactive means score below 0.9); details: primary human endothelial cells (HUVEC); actives raise or lower the signal
In short: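 Endothelial primary cells of human umbilical vein origin are dosed with chemical; after 24 h the IL-8 biomarker is measured by ELISA, and concentration–response is fitted in both directions versus DMSO.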

[10] = molecular target: human Thyroid Receptor alpha (THRa1), THRA (gene 7067) (UniProt P10827); experiment: ATG_THRa1_TRANS: Attagene TRANS-FACTORIAL HepG2 Assay for human Thyroid Receptor alpha (THRa1) (AID 2283014)
Chain of human Thyroid Receptor alpha (THRa1), THRA (gene 7067) (P10827 whole entry, looked up, the tested form may be a part): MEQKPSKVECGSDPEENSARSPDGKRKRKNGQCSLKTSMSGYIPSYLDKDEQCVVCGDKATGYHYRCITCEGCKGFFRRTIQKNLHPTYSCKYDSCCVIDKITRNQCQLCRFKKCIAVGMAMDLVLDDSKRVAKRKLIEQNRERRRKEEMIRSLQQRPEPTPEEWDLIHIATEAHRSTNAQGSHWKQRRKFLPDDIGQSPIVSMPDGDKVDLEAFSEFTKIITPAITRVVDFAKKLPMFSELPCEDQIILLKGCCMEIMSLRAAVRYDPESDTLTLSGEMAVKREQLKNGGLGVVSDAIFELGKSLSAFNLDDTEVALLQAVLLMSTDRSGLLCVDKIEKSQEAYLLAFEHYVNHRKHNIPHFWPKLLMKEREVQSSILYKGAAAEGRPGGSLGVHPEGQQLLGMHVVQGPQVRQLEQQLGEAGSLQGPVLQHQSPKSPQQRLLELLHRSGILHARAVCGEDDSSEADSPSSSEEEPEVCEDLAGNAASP
In short: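 HepG2 cells transiently transfected with chimeric NR-Gal4 and GAL4-UAS reporter units, dosed 24 h. Reporter mRNA quantified by RT-PCR, fluorescent labeling, HpaI digestion and capillary electrophoresis; gain-of-signal fit versus DMSO.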

Measured: AC50

Chain of E-selectin (Homo sapiens) (P16581 whole entry, looked up): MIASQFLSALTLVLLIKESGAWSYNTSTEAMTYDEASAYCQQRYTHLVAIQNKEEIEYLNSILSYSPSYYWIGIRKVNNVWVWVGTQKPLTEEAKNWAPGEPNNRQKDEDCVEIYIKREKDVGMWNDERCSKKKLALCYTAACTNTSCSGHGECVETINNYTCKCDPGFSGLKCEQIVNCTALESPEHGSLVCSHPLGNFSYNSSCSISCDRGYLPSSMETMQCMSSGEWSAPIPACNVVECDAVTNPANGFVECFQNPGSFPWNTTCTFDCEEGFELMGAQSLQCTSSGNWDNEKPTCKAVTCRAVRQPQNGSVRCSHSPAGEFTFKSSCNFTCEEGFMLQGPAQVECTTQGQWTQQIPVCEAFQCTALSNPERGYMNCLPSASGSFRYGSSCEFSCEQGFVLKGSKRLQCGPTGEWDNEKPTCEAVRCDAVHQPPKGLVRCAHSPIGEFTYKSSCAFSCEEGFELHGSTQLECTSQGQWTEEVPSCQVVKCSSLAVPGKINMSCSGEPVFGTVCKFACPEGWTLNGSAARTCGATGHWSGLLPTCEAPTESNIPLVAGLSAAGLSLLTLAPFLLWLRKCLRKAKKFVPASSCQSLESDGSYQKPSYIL

CCCCC=O
not listed: [10]
inactive: all other assays above

O=C(NO)c1ccccc1
not listed: [3] | [10]
inactive: all other assays above

CNNCc1ccc(C(=O)NC(C)C)cc1
inactive: [2] | [3]

CC(=O)Nc1ccc(O)cc1
not listed: [3]
inactive: all other assays above

Oc1cc2ccccc2cc1O
not listed: [3]
inactive: all other assays above

CCC1CO1 (configuration not stated)
inactive: [1] | [3] | [10]

Cc1ccccc1OCC(=O)O
inactive: [1] | [3]

CCCCCCC(C)(C)C(=O)O
inactive: [1] | [3] | [10]

C=CC(=O)OCCC(F)(F)C(F)(F)C(F)(F)C(F)(F)C(F)(F)C(F)(F)F
inactive: [2] | [3]

CC(C)C=O
inactive: [2]
active: [3] 100 µM

COCC1CCC(CO)CC1 (configuration not stated)
inactive: [1] | [3]

O=C1OC2(c3ccccc31)c1cc(I)c(O)c(I)c1Oc1c2cc(I)c(O)c1I
active: [4] 5.74 µM | [5] 4.58 µM | [6] 6.03 µM | [7] 4.8 µM | [8] 6.51 µM
inactive: [1] | [2] | [10] | [9]

CCCCCCCCCCCCCCC
not listed: [2] | [10]
inactive: all other assays above

CCCCCc1ccc(O)cc1
inactive: [1]
active: [3] 33.4 µM | [4] 13.5 µM | [5] 23.8 µM | [6] 20 µM | [7] 9.34 µM | [8] 11.6 µM | [9] 11.3 µM

CCC(=O)O
inactive: [1] | [3]

CCCCCCCCCCCC[N+](C)(C)CCCCCCCCCCCC
inactive: [2]

Cc1ccc(C)c(S(=O)(=O)O)c1
inactive: [1] | [2] | [10]
